Results on 36 compounds are retold here after PubChem BioAssay (Tox21).

“And” between values parts separate entries of the source, which are not always exact repeats. Identical values can stand only once. A number with no mark means an inactive call. Records with an inconclusive call do not appear. A call without a number means that no potency is given here. The source made the active and inactive calls. Unless noted, the call rests on the fitted dose curve; in most records, active means well fitted cell-killing curve with a large enough effect in the repeat runs; inconclusive means weak or mixed curves; inactive means flat fitted curve, though single readings scatter. Residues, ends and D or L forms follow the SMILES beside them.

The first experiment is described as follows: qHTS assay to identify small molecule agonists of the estrogen related receptor (ERR) signaling pathway from Tox21 library (AID 1224849; calls by dose curve; further: nearly all actives have a fitted effect of over 15% in size). The note with it: ERR reporter cell line, ONE-Glo luciferase, 18 h; at 42.5 µM (top of the series). Put shortly: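 ERR cells, 6 h pre-incubation 37 C/5% CO2; cpd in DMSO pinned; 18 h 37 C; ONE-Glo added, 30 min RT; luminescence read. Agonist mode, qHTS.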
On the technique in general: In qHTS, concentration-response curves come from the screen itself.
For the compound `O=c1cc[nH]c(=S)[nH]1`, the activity change, positive = activation is 7.5%.

As to `CCCCC1C(=O)N(c2ccccc2)N(c2ccccc2)C1=O`, the activity change, positive = activation is 2.49%. `O=C(O)CCC(=O)O`: the activity change, positive = activation was 5.73%. Same read-out and setting: next, `COc1ccc2[nH]cc(CCNC(C)=O)c2c1`: 6.1%; `CC(=O)OCC(COC(C)=O)OC(C)=O`: 6.67%; `OC(Cn1cncn1)(Cn1cncn1)c1ccc(F)cc1F`: 4.61%. Same read-out and setting: next, `CCCN(CCC)S(=O)(=O)c1ccc(C(=O)O)cc1`: 3.98%.

As to `NNC(=O)c1ccncc1`, the activity change, positive = activation was -2.18% and 2.7%. The same measure, in the same setting: for `O=C1CN(/N=C/c2ccc([N+](=O)[O-])o2)C(=O)N1` the value was -52%; for `CCCCOC(=O)CC(CC(=O)OCCCC)(OC(C)=O)C(=O)OCCCC`, -18.7%; for `CCCCC(CC)COC(=O)/C=C/c1ccc(OC)cc1` (stereo unspecified), -9.11%. `CC1(C)[C@@H]2CC[C@@]1(C)C(=O)C2`: the activity change, positive = activation is 1.44%.

On to `Cc1cc(=O)n(-c2ccccc2)n1C`, for which the activity change, positive = activation was 4.6%.

As to `NC(=O)c1cnccn1`, the activity change, positive = activation is 4.26%. `Cc1ccccc1C(OCCN(C)C)c1ccccc1` (stereo unspecified): the activity change, positive = activation is 0.836%.

Still in this experiment, the particulars now being: ERR reporter cell line, ONE-Glo luciferase, 18 h; at 92.4 µM (top of the series).
On to `O=c1cc[nH]c(=S)[nH]1`, for which the activity change, positive = activation was 16.5% and 3.21%.

Take `CCCCC1C(=O)N(c2ccccc2)N(c2ccccc2)C1=O`: the activity change, positive = activation is -34.5% and -44.9%.

For the compound `O=C(O)CCC(=O)O`, the activity change, positive = activation is 5.97% and 1.48%. Take `COc1ccc2[nH]cc(CCNC(C)=O)c2c1`: the activity change, positive = activation was 9.68% and -2.51%. Regarding `CC(=O)OCC(COC(C)=O)OC(C)=O`, the activity change, positive = activation is -0.709% and 8.04%. With `OC(Cn1cncn1)(Cn1cncn1)c1ccc(F)cc1F`, the activity change, positive = activation was 8.25% and 5.79%. On the same count and under the same terms, next, `CCCN(CCC)S(=O)(=O)c1ccc(C(=O)O)cc1`: -17.4% and 3.56%; `NNC(=O)c1ccncc1`: -1.91%. Same read-out and setting: for `O=C1CN(/N=C/c2ccc([N+](=O)[O-])o2)C(=O)N1` the value was -64.2% and -59.1%; for `CCCCOC(=O)CC(CC(=O)OCCCC)(OC(C)=O)C(=O)OCCCC`, -11.9% and -24.8%.

As to `CCCCC(CC)COC(=O)/C=C/c1ccc(OC)cc1` (stereo unspecified), the activity change, positive = activation was 7.09% and -5.92%. On the same count and under the same terms, for `CC1(C)[C@@H]2CC[C@@]1(C)C(=O)C2` the value was 5.63% and 2.83%; for `Cc1cc(=O)n(-c2ccccc2)n1C`, 1.91% and 2.64%. Turning to `NC(=O)c1cnccn1`, the activity change, positive = activation is -0.224% and -0.902%. Same read-out and setting: for `Cc1ccccc1C(OCCN(C)C)c1ccccc1` (stereo unspecified) the value was 0.151% and 0.194%.

The nature of a further experiment: qHTS RealTime-Glo MT Cell Viability Assay in HepG2 cells - 24 hour (AID 1224867). Further: nearly all actives have a fitted effect of over 50% in size. The note with it: RealTime-Glo luminescence; series mostly up to 76.8 µM. Put shortly: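 HepG2 cells (600/well) were dispensed with RealTime-Glo reagents, incubated 5 h at 37 °C, then treated with compounds in DMSO for up to 40 h. Nonlytic NanoLuc luminescence reflecting viable cells was read at each stated time point.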
In the case of `C[C@]12C=CC(=O)C=C1CC[C@@H]1[C@@H]2[C@@H](O)C[C@@]2(C)[C@H]1CC[C@]2(O)C(=O)CO`, the Potency entry is “inactive”. Consider `CC(=O)NS(=O)(=O)c1ccc(N)cc1`, for which the Potency result was “inactive”. For the compound `Nc1ccc(C(=O)O)cc1`, the Potency result is “inactive”. Still for that read-out and setting: for `O=c1cc[nH]c(=S)[nH]1` the value was “inactive”. Regarding `C/C=C/c1ccc(OC)cc1`, the Potency result is “inactive”. For `CCCCC1C(=O)N(c2ccccc2)N(c2ccccc2)C1=O`, the Potency result is “inactive”. The same measure, in the same setting: for `Cc1ccc(C)c(OCCCC(C)(C)C(=O)O)c1` the value was “inactive”; for `O=C(O)CCC(=O)O`, “inactive”; for `CC(=O)Nc1nnc(S(N)(=O)=O)s1`, “inactive”.

As to `COC(=O)[C@H](Cc1ccccc1)NC(=O)[C@@H](N)CC(=O)O` (H-Asp-Phe-OMe), the Potency entry is “inactive”. With `CCCC(CCC)C(=O)O`, the Potency entry is “inactive”. `COc1ccc2[nH]cc(CCNC(C)=O)c2c1`: the Potency result is “inactive”.

For the compound `CC(=O)OCC(COC(C)=O)OC(C)=O`, the Potency result is “inactive”. For `Cn1c(=O)c2[nH]cnc2n(C)c1=O`, the Potency result was “inactive”. In the case of `Nc1ccc(S(=O)(=O)c2ccc(N)cc2)cc1`, the Potency result was “inactive”. In the case of `OC(Cn1cncn1)(Cn1cncn1)c1ccc(F)cc1F`, the Potency result was “inactive”. Turning to `C1N2CN3CN1CN(C2)C3`, the Potency result was “inactive”. For `CCCN(CCC)S(=O)(=O)c1ccc(C(=O)O)cc1`, the Potency entry was “inactive”. In the case of `NNC(=O)c1ccncc1`, the Potency result was “inactive”. Still for that read-out and setting: next, `Cn1cc[nH]c1=S`: “inactive”. Take `O=C1CN(/N=C/c2ccc([N+](=O)[O-])o2)C(=O)N1`: the Potency entry was “inactive”. Still for that read-out and setting: next, `CCCCOC(=O)CC(CC(=O)OCCCC)(OC(C)=O)C(=O)OCCCC`: “inactive”; `CCCCC(CC)COC(=O)/C=C/c1ccc(OC)cc1` (stereo unspecified): “inactive”; `CC(C)(Oc1ccc(C2CC2(Cl)Cl)cc1)C(=O)O` (stereo unspecified): “inactive”. Same read-out and setting: next, `OCCc1ccccc1`: “inactive”; `NC(N)=NC(=O)c1nc(Cl)c(N)nc1N`: “inactive”. On the same count and under the same terms, for `NC(=O)c1ccccc1O` the value was “inactive”.

`CC1(C)[C@@H]2CC[C@@]1(C)C(=O)C2`: the Potency entry is “inactive”.

Take `Cc1cc(=O)n(-c2ccccc2)n1C`: the Potency entry was “inactive”. On the same count and under the same terms, for `CCOc1ccc(NC(=O)CC(C)O)cc1` (stereo unspecified) the value was “inactive”; for `NC(=O)c1cnccn1`, “inactive”; for `O=c1ccc2ccccc2o1`, “inactive”. On the same count and under the same terms, for `Cc1noc(NS(=O)(=O)c2ccc(N)cc2)c1C` the value was “inactive”; for `Cc1cc(=O)[nH]c(=S)[nH]1`, “inactive”; for `Cc1ccccc1C(OCCN(C)C)c1ccccc1` (stereo unspecified), “inactive”.

In the case of `O=S(=O)(O)c1ccc2cc(O)ccc2c1`, the Potency entry is “inactive”.
